Only some compounds are listed: those with a hit (about 3% of all), similar ones and a draw of the others.
Vif imaging = HIV Vif inhibition | HEK293T cells, Vif self-association by quenched fluorescence, imaging, 24 h | inhibition, % at 7.49 µM | actives 0.35% (n = 340,000) | AID 602346; in the data active means inhibition above about 50%, passing the limit was not always enough; inconclusive means no clear call, values can overlap the other calls; inactive means below about 31%
esBAF inh = SWI/SNF esBAF complex inhibition. reporter increase, % at 12.5 µM. mouse ES cells, Bmi1-luciferase knock-in reporter, 24 h; 100% = twice the neutral-well signal. AID 602393. actives 2% (n = 350,000); in the data active means activation above about 40%; inconclusive means no clear call, values can overlap the other calls;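 further: 0% = median of the plate's neutral control wells and 100% = double that signal; a rise in the Bmi1 reporter signal indicates esBAF inhibition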
MITF TRPM1 HTS = activators of MITF-driven TRPM1 promoter activity in SK-MEL-5 cells; AID 588334; SK-MEL-5 TRPM1-promoter luciferase, 24 h; % of positive control, neutral wells = 0; activation, % at 12.5 µM; actives 0.75% (n = 300,000);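 active means mean activation of at least 80% with every replicate also reaching 80%; inconclusive means mean reaches 80% but some replicate falls short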;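 further: 0% = neutral control wells and 100% = parthenolide positive control wells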
PfHsp90 set2 = reduces growth (ATP signal) of yeast expressing P. falciparum Hsp90; S. cerevisiae expressing PfHsp90, BacTiter-Glo ATP, 48 h; yeast lacking PDR1 and PDR3 efflux regulators; inhibition, % at 9.4 µM; AID 504621; actives 0.32% (n = 310,000);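 active means every replicate shows inhibition above about 80%, whatever the replicate mean, limit read from the data; inconclusive means mean inhibition reaches the set limit but some replicate falls short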;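 further: 0% = DMSO neutral controls and 100% = 20 µM radicicol positive controls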
N-glyco inh = N-linked glycosylation inhibition | actives 0.23% (n = 360,000) | reporter increase, % at 12.5 µM | D54 ERlucT glycosylation luciferase reporter, 24 h; percent of 100 nM tunicamycin response;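 active means mean luciferase reporter signal, scaled so untreated is 0 and the glycosylation-blocking control 100, at or above a set limit in every replicate; inconclusive means mean reaches the limit but not every replicate does; inactive means mean below the limit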;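 further: luciferase carries N-glycosylation sites so blocking glycosylation raises the light; 0% = median of neutral control wells and 100% = median of 100 nM tunicamycin wells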
Wnt bcat act = activators of Wnt/beta-catenin signaling; AID 743398; Wnt/beta-catenin reporter cell assay, activator, plate reader; actives 1.2% (n = 300,000); activation, % at 9.35 µM; in the data active means activation above about 30%, passing the limit was not always enough; inconclusive means no clear call, values can overlap the other calls;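 further: 0% = neutral control wells and 100% = positive control wells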
* marks the source's active call; other numbers are inactive results; ? = inconclusive; . = no result given.

SMILES	Vif imaging	esBAF inh	MITF TRPM1 HTS	PfHsp90 set2	N-glyco inh	Wnt bcat act
CN1C(=O)C(C)(C)c2cc(S(=O)(=O)N3CCCCCC3)ccc21	88*	6	.	-4	-1	0
O=C(COC(=O)c1ccccc1OCc1ccccc1Cl)NC1CC1	-8	-2	.	5	0	0
O=C(CCCN1C(=O)c2ccccc2C1=O)Nc1nncs1	60*	-5	-2	-9	1	.
Cc1ccc(NC(=O)CC2SC(=O)N(c3ccccc3)C2=O)cc1 (stereo not given)	15	.	-11	7	6	33*
Oc1ccc(CN2CCCCC2)nc1-c1ccccc1	.	-6	-4	-1	0	-5
CCc1cc2c(N=Nc3c(O)[nH]c4ccccc34)ncnc2s1	-11	.	-13	-32	-1	.
COc1ccccc1/C=N/Nc1nccnc1Cl	-9	42*	58	-1	-1	13
CCN(CC)S(=O)(=O)c1cccc(C(=O)Nc2cccc(C)c2)c1	-15	40	.	.	1	24
Cc1ccc(-c2nc(N/N=C/c3ccncc3)c3ccccc3n2)cc1	.	-30	6	17	5	8
CCOc1cccc(C(=O)Nc2ccc3oc(-c4cccnc4)nc3c2)c1	-6	.	.	-12	-1	13
CC(C)(C)S(=O)(=O)c1cnc2c(-c3ccc(Cl)cc3)cnn2c1N	1	31	8	3	0	2
CCS(=O)(=O)N1CCC(C(=O)NCc2ccc(OC)cc2OC)CC1	10	.	-7	4	3	2
COc1cccc(NC(=O)c2ccc(OC(F)(F)F)cc2)c1	-5	72*	107*	18	-4	37*
O=C(O)c1ccc(-c2nc(-c3ccccc3)cs2)cc1	3	.	46	-15	0	27
CC(=O)Nc1c(C)nn(-c2ccc([N+](=O)[O-])cc2)c1C	-2	-9	8	12	-1	0
COc1ccc(-c2noc(-c3ccoc3C)n2)cc1OC	7	.	89*	-38	-2	12
CC(=O)N=C(N)Sc1nc2ccccc2[nH]1	-2	69*	.	12	-1	61*
CCOc1cccc(C(=O)NC2CCCCC2)c1	-19	53*	54	8	-6	-1
Cc1ccc(NC(=O)Nc2cccc(C)n2)cc1	-9	4	76	-2	-4	40*
CC(=NC1CCCCC1)C1=C(O)c2ccccc2C1=O	-12	14	90*	-21	-9	?
COc1ccccc1CNC(=O)C1CCN(S(=O)(=O)c2ccc3c(c2)OCCCO3)CC1	-3	.	3	16	-1	0
O=C(NNC(=O)C12CC3CC(CC(C3)C1)C2)c1ccncc1	-2	-3	-3	22	0	-1
CC(=O)OCCNC(=O)c1cccnc1	-7	1	12	1	3	.
Cc1ccc(Nc2nc(CSc3nnnn3C)cs2)cc1	-18	61*	75	-4	-3	30
Cc1cc(Nc2ccc(Br)cc2)nc(-c2ccccc2O)n1	4	9	.	-25	-6	3
SMILES	Vif imaging	esBAF inh	MITF TRPM1 HTS	PfHsp90 set2	N-glyco inh	Wnt bcat act
CNC[C@H]1Oc2ccc(NS(=O)(=O)c3ccc(Cl)cc3)cc2CC(=O)N([C@@H](C)CO)C[C@H]1C	.	-3	.	.	.	.
CCOC(=O)Cc1nnc(NC(=O)c2cccc(OCC)c2)s1	-5	8	-3	12	-1	0
COC(=O)C[C@@H]1C[C@H]2c3cc(NC(=O)Nc4ccc(OC)cc4)ccc3O[C@H]2[C@@H](CO)O1	.	8	.	.	.	.
C(=C\c1ccccc1)/CSc1ccccn1	6	.	109*	-4	-2	54*
CC1=C(n2ccnc2)CCC1=O	20	-5	-4	25	86*	-1
Cc1ccc(C(=O)Nc2ccc(OCc3ccccc3)cc2)s1	-10	32	61	-19	-4	-3
O=C(NCc1cccs1)Nc1ccc2c(c1)OCO2	-13	63*	.	.	-1	.
